This excerpt belongs to a sample that is enriched for the strongest signals.
Key:
Assay in all cases: glycan array binding signal (z-score within array); higher = stronger binding
Settings in all cases: glycan notation: IUPAC condensed, linker removed
GlcA(b1-3)GlcNAc = target: GlcA(b1-3)GlcNAc
Outline: (§1)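 The binding signal is a Z-score computed within each array. Data were drawn from 3228 arrays in the Consortium for Functional Glycomics database, restricted to those with a known protein sequence. Scores were averaged over arrays of the same protein sequence at different concentrations or buffers, and over linkers, and negative values can be taken as non-binding.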

[1] = target: GlcNAc(a1-4)Gal(b1-4)GlcNAc(b1-3)Gal(b1-4)GlcNAc(b1-3)Gal(b1-4)GlcNAc
Outline: as §1

[2] = target: GlcNAc(b1-2)Man(a1-3)[GlcNAc(b1-2)Man(a1-6)]Man(b1-4)GlcNAc(b1-4)[Fuc(a1-6)]GlcNAc
Outline: as §1

[3] = target: GlcNAc(b1-2)[GlcNAc(b1-4)]Man(a1-3)[GlcNAc(b1-4)][GlcNAc(b1-2)[GlcNAc(b1-6)]Man(a1-6)]Man(b1-4)GlcNAc(b1-4)[Fuc(a1-6)]GlcNAc
Outline: as §1

[4] = target: GlcNAc(b1-3)Gal(b1-4)GlcNAc
Outline: as §1

[5] = target: GlcNAc(b1-3)Gal(b1-4)GlcNAc(b1-2)Man(a1-3)[GlcNAc(b1-3)Gal(b1-4)GlcNAc(b1-2)Man(a1-6)]Man(b1-4)GlcNAc(b1-4)GlcNAc
Outline: as §1

[6] = target: GlcNAc(b1-3)Gal(b1-4)GlcNAc(b1-3)Gal(b1-4)GlcNAc
Outline: as §1

[7] = target: GlcNAc(b1-3)Gal(b1-4)GlcNAc(b1-3)Gal(b1-4)GlcNAc(b1-2)Man(a1-3)[GlcNAc(b1-3)Gal(b1-4)GlcNAc(b1-3)Gal(b1-4)GlcNAc(b1-2)Man(a1-6)]Man(b1-4)GlcNAc(b1-4)GlcNAc
Outline: as §1

[8] = target: GlcNAc(b1-3)Gal(b1-4)GlcNAc(b1-3)Gal(b1-4)GlcNAc(b1-3)Gal(b1-4)GlcNAc(b1-2)Man(a1-3)[GlcNAc(b1-3)Gal(b1-4)GlcNAc(b1-3)Gal(b1-4)GlcNAc(b1-3)Gal(b1-4)GlcNAc(b1-2)Man(a1-6)]Man(b1-4)GlcNAc(b1-4)[Fuc(a1-6)]GlcNAc
Outline: as §1

[9] = target: GlcNAc(b1-3)Gal(b1-4)GlcNAc(b1-3)Gal(b1-4)GlcNAc(b1-3)Gal(b1-4)GlcNAc(b1-3)Gal(b1-4)GlcNAc(b1-2)Man(a1-3)[GlcNAc(b1-3)Gal(b1-4)GlcNAc(b1-3)Gal(b1-4)GlcNAc(b1-3)Gal(b1-4)GlcNAc(b1-3)Gal(b1-4)GlcNAc(b1-2)Man(a1-6)]Man(b1-4)GlcNAc(b1-4)GlcNAc
Outline: as §1

[10] = target: GlcNAc(b1-3)Gal(b1-4)GlcNAc(b1-3)Gal(b1-4)GlcNAc(b1-3)Gal(b1-4)GlcNAc(b1-3)Gal(b1-4)GlcNAc(b1-2)[GlcNAc(b1-3)Gal(b1-4)GlcNAc(b1-3)Gal(b1-4)GlcNAc(b1-3)Gal(b1-4)GlcNAc(b1-3)Gal(b1-4)GlcNAc(b1-6)]Man(a1-6)[GlcNAc(b1-3)Gal(b1-4)GlcNAc(b1-3)Gal(b1-4)GlcNAc(b1-3)Gal(b1-4)GlcNAc(b1-3)Gal(b1-4)GlcNAc(b1-2)Man(a1-3)]Man(b1-4)GlcNAc(b1-4)[Fuc(a1-6)]GlcNAc
Outline: as §1

[11] = target: GlcNAc(b1-3)Gal(b1-4)GlcNAc(b1-6)[Gal(b1-3)]GalNAc
Outline: as §1

GlcNAc(b1-3)Man = target: GlcNAc(b1-3)Man
Outline: as §1

Kdn(a2-6)Gal(b1-4)GlcNAc = target: Kdn(a2-6)Gal(b1-4)GlcNAc
Outline: as §1

[12] = target: Man(a1-3)[Man(a1-6)]Man(a1-6)[Man(a1-3)]Man(b1-4)GlcNAc(b1-4)GlcNAc
Outline: as §1

Man(b1-4)GlcNAc = target: Man(b1-4)GlcNAc
Outline: as §1

Neu5Ac(a2-3)Gal = target: Neu5Ac(a2-3)Gal
Outline: as §1

[13] = target: Neu5Ac(a2-3)Gal(b1-3)GlcNAc(b1-2)Man(a1-3)[GlcNAc(b1-4)][Neu5Ac(a2-3)Gal(b1-3)GlcNAc(b1-2)Man(a1-6)]Man(b1-4)GlcNAc(b1-4)GlcNAc
Outline: as §1

[14] = target: Neu5Ac(a2-3)Gal(b1-3)GlcNAc(b1-2)[Neu5Ac(a2-3)Gal(b1-3)GlcNAc(b1-4)]Man(a1-6)[Neu5Ac(a2-3)Gal(b1-3)GlcNAc(b1-2)Man(a1-3)]Man(b1-4)GlcNAc(b1-4)GlcNAc
Outline: as §1

[15] = target: Neu5Ac(a2-3)Gal(b1-3)GlcNAc(b1-3)Gal(b1-4)GlcNAc
Outline: as §1

[16] = target: Neu5Ac(a2-3)Gal(b1-3)GlcNAc6S
Outline: as §1

[17] = target: Neu5Ac(a2-3)Gal(b1-3)[Fuc(a1-4)]GlcNAc
Outline: as §1

[18] = target: Neu5Ac(a2-3)Gal(b1-3)[Neu5Ac(a2-6)]GlcNAc(b1-3)[Fuc(a1-3)[Gal(b1-4)]GlcNAc(b1-6)]Gal(b1-4)Glc
Outline: as §1

[19] = target: Neu5Ac(a2-3)Gal(b1-4)GlcNAc(b1-2)Man(a1-3)[Neu5Ac(a2-3)Gal(b1-4)GlcNAc(b1-2)Man(a1-6)]Man(b1-4)GlcNAc(b1-4)[Fuc(a1-6)]GlcNAc
Outline: as §1

[20] = target: Neu5Ac(a2-3)Gal(b1-4)GlcNAc(b1-3)Gal(b1-4)GlcNAc(b1-3)[Neu5Ac(a2-3)Gal(b1-4)GlcNAc(b1-3)Gal(b1-4)GlcNAc(b1-6)]GalNAc
Outline: as §1

[21] = target: Neu5Ac(a2-3)Gal(b1-4)GlcNAc(b1-6)[Neu5Ac(a2-3)Gal(b1-3)]GalNAc
Outline: as §1

[22] = target: Neu5Ac(a2-3)Gal(b1-4)GlcNAc6S
Outline: as §1

[23] = target: Neu5Ac(a2-3)Gal(b1-4)[Fuc(a1-3)]GlcNAc(b1-3)Gal(b1-4)GlcNAc
Outline: as §1

Neu5Ac(a2-3)GalNAc = target: Neu5Ac(a2-3)GalNAc
Outline: as §1

[24] = target: Neu5Ac(a2-3)[GalNAc(b1-4)]Gal(b1-4)Glc
Outline: as §1

B1: ArathEULS3 TAP (Arabidopsis thaliana) (protein)
chain: IDENLYFQGGSMDEKTTGWRGGHVVEGLAGELEQLRARLEHHPQGQREPGGGGSLEITSLYKKAGFMEHHHQHHRHHQRDDGEDDRQSFGVPPPHVDAPPQPHGLYQSQPHFDPYAPTPQAPAPYRSETQFEPHAPPPYRSEPYFETPAPPPSFGHVSHVGHQSPNESYPPEHHRYGGYQQPSNSLLESHGDHSGVTHVAHHSSNQPQSSSGVYHKPDENRLPDNLAGLAGRATVKVYSKAEPNYNLTIRDGKVILAPADPSDEAQHWYKDEKYSTKVKDADGHPCFALVNKATGEAMKHSVGATHPVHLIRYVPDKLDESVLWTESKDFGDGYRTIRMVNNTRLNVDAYHGDSKSGGVRDGTTIVLWDWNKGDNQLWKIFPF
With B1 the “glycan array binding signal (z-score)” value (GlcA(b1-3)GlcNAc) was -0.1, the “glycan array binding signal (z-score)” value [1] was 0.236 and the “glycan array binding signal (z-score)” value [2] was -0.928. The “glycan array binding signal (z-score)” value [3] was -0.659, the “glycan array binding signal (z-score)” value [4] was -0.59 and the “glycan array binding signal (z-score)” value [5] was -0.107. The “glycan array binding signal (z-score)” value [6] was 0.442, the “glycan array binding signal (z-score)” value [7] was 2.26 and the “glycan array binding signal (z-score)” value [8] was 2.42. The “glycan array binding signal (z-score)” value [9] was 0.229, the “glycan array binding signal (z-score)” value [10] was 3.16 and the “glycan array binding signal (z-score)” value [11] was -0.045. The “glycan array binding signal (z-score)” value (GlcNAc(b1-3)Man) was 0.29, the “glycan array binding signal (z-score)” value (Kdn(a2-6)Gal(b1-4)GlcNAc) was 0.575 and the “glycan array binding signal (z-score)” value [12] was 3.03. For the same binder, the “glycan array binding signal (z-score)” value (Man(b1-4)GlcNAc) was -0.658, the “glycan array binding signal (z-score)” value (Neu5Ac(a2-3)Gal) was -1.33 and the “glycan array binding signal (z-score)” value [13] was -1.32. For the same binder, the “glycan array binding signal (z-score)” value [14] was 1.77, the “glycan array binding signal (z-score)” value [15] was -0.43 and the “glycan array binding signal (z-score)” value [16] was 0.337. The “glycan array binding signal (z-score)” value [17] was 0.016, the “glycan array binding signal (z-score)” value [18] was 2.31 and the “glycan array binding signal (z-score)” value [19] was -0.12. The “glycan array binding signal (z-score)” value [20] was 0.575, the “glycan array binding signal (z-score)” value [21] was -1.05 and the “glycan array binding signal (z-score)” value [22] was -0.296. For the same binder, the “glycan array binding signal (z-score)” value [23] was 2.91, the “glycan array binding signal (z-score)” value (Neu5Ac(a2-3)GalNAc) was 0.618 and the “glycan array binding signal (z-score)” value [24] was 0.447.

Source: the supplement of paper PMC8728848
